Drawing on PubChem BioAssay (NCI), this text covers growth for six compounds.

About 83,000 compounds went through this panel and 20% of them were active in at least one assay; those are over-represented in the sample as a whole.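 Testing used 96-well plates and a 48-hour single-concentration exposure. Example: -40 means 40% of the starting cells died.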 Values without a mark were called inactive. Active and inactive are the calls of the source. Rule for the calls: active = growth percent below 10; inactive = the rest.

Test systems include NCI-H23 lung; NCI-H226 lung; NCI-H322M lung; HOP-62 NSCLC; NCI-H460 lung; HOP-92 NSCLC; NCI-H522 lung; A549/ATCC NSCLC; 786-0 renal; COLO 205 colon; DU-145 prostate; K-562 leukemia; MALME-3M melanoma; MDA-MB-231 breast; SF-268 CNS; SF-295 CNS; SF-539 CNS; UACC-257 melanoma; M14 melanoma; RXF 393 renal.
Holding throughout (assay): NCI-60 one-dose screen, 48 h (100 = growth as untreated, 0 = no growth, -100 = all killed)
Holding throughout (conditions): 10 µM unless noted

As to `COc1ccc2cc(-c3ccc(-c4ccc(C(=N)N)cc4)s3)ccc2c1`, the growth with NCI-H23 lung was 107%; with NCI-H226 lung, 102%; in the assay on NCI-H322M lung, 97.7%; with HOP-62 NSCLC it was 93.3%; with NCI-H460 lung, 100%; in the assay on HOP-92 NSCLC, 87.2%. Further, the growth in the assay on NCI-H522 lung is 102%; with A549/ATCC NSCLC, 104%; with 786-0 renal, 99.5%; with COLO 205 colon it was 72.5%; in the assay with DU-145 prostate, 61%; in the assay on K-562 leukemia it was 40%. The growth was 104% in the assay on MALME-3M melanoma; 100% with MDA-MB-231 breast; 94.6% with SF-268 CNS; 101% in the assay with SF-295 CNS; 98.9% in the assay on SF-539 CNS; 104% with UACC-257 melanoma. Moreover, in the assay on M14 melanoma, the growth was 97.6%.

As for `O=[N+]([O-])c1cnc(Sc2ccncn2)s1`, the growth was 77% in the assay on NCI-H23 lung; 110% in the assay on NCI-H226 lung; 99.1% in the assay on NCI-H322M lung; 92% in the assay on HOP-62 NSCLC; 97.3% in the assay with NCI-H460 lung; -64.9% (active) in the assay with HOP-92 NSCLC. The growth in the assay on NCI-H522 lung was -79.1% (active); in the assay on A549/ATCC NSCLC it was 95.9%; with 786-0 renal, 93.1%; in the assay with COLO 205 colon, -77.4% (active); with DU-145 prostate, -21.5% (active); in the assay on K-562 leukemia it was -44.4% (active). Further, the growth in the assay on MALME-3M melanoma was -63.5% (active); in the assay on MDA-MB-231 breast, 75.4%; in the assay with SF-268 CNS, 35.7%; in the assay with SF-295 CNS, 102%; in the assay on SF-539 CNS, 91.1%; with UACC-257 melanoma it was -18.7% (active). Further, in the assay on M14 melanoma, the growth was 6.85% (active).

Take `COc1cc(-c2nn(-c3cccc(NC(=O)Nc4ccc(Cl)c(Cl)c4)c3)cc2-c2ccncc2)ccc1Cl`: the growth in the assay with NCI-H23 lung is 1.67% (active); with NCI-H226 lung, 9.61% (active); in the assay on NCI-H322M lung, 38.8%; with HOP-62 NSCLC, 10.2%; in the assay on NCI-H460 lung, 2.32% (active); in the assay with HOP-92 NSCLC it was -34.3% (active). Also, the growth is -14.7% (active) in the assay on NCI-H522 lung; -5.88% (active) in the assay on A549/ATCC NSCLC; 15.3% in the assay with 786-0 renal; -80.4% (active) in the assay with COLO 205 colon; 20% in the assay with DU-145 prostate; 3.63% (active) in the assay with K-562 leukemia. The growth in the assay with MALME-3M melanoma was -19.9% (active); with MDA-MB-231 breast, -40.1% (active); in the assay on RXF 393 renal, -22.8% (active); with SF-268 CNS, 17.9%; in the assay with SF-539 CNS, 12.3%; with UACC-257 melanoma, -36.6% (active). In addition, the growth in the assay with M14 melanoma was 0.293% (active).

Consider `COc1cc(-c2nn(-c3cccc(NC(=O)c4ccccc4)c3)cc2-c2ccncc2)ccc1Cl`, for which the growth was 33.8% with NCI-H23 lung; 39.1% in the assay on NCI-H226 lung; 52.3% with NCI-H322M lung; 27.1% with HOP-62 NSCLC; 2.74% (active) in the assay on NCI-H460 lung; 9.19% (active) with HOP-92 NSCLC. For the same compound, the growth was -29.6% (active) in the assay with NCI-H522 lung; 4.81% (active) in the assay on A549/ATCC NSCLC; 21.3% with 786-0 renal; 2.21% (active) with COLO 205 colon; 11.6% in the assay with DU-145 prostate; 2.59% (active) in the assay on K-562 leukemia. In addition, the growth in the assay with MALME-3M melanoma is 22.4%; in the assay on MDA-MB-231 breast it was 5.8% (active); in the assay with RXF 393 renal, -19.2% (active); in the assay on SF-268 CNS it was 18.7%; in the assay with SF-539 CNS it was -15% (active); in the assay with UACC-257 melanoma, 8.64% (active). For the same compound, in the assay with M14 melanoma, the growth is -3.82% (active).

On to `Nc1nnc(-c2ccc3ccccc3c2O)o1`, for which the growth is 85.3% with NCI-H23 lung; 94.8% in the assay on NCI-H226 lung; 88% with NCI-H322M lung; 89.8% with HOP-62 NSCLC; 92.6% with NCI-H460 lung; 83% in the assay on HOP-92 NSCLC. In addition, the growth was 85.1% in the assay with NCI-H522 lung; 93.5% in the assay with A549/ATCC NSCLC; 104% with 786-0 renal; 99.5% with COLO 205 colon; 117% in the assay on DU-145 prostate; 93.5% in the assay on K-562 leukemia. Also, the growth in the assay on MALME-3M melanoma is 89.1%; with MDA-MB-231 breast it was 92.4%; in the assay with RXF 393 renal, 99.2%; in the assay on SF-268 CNS it was 94.8%; in the assay with SF-539 CNS, 95.7%; in the assay with UACC-257 melanoma it was 102%. Further, the growth in the assay with M14 melanoma is 86.4%.

Turning to `COc1cc(/C=C/C(=O)c2ccc(Nc3ncnc4cc(OC)c(OC)cc34)cc2)cc(OC)c1`, the growth was 94.7% in the assay with NCI-H23 lung; 113% in the assay with NCI-H226 lung; 105% in the assay on NCI-H322M lung; 116% with HOP-62 NSCLC; 109% in the assay with NCI-H460 lung; 76.4% in the assay on HOP-92 NSCLC. The growth was 92.4% in the assay on NCI-H522 lung; 84.9% in the assay with A549/ATCC NSCLC; 92.3% in the assay on 786-0 renal; 117% with COLO 205 colon; 115% with DU-145 prostate; 41.3% in the assay on K-562 leukemia. Besides, the growth is 118% with MALME-3M melanoma; 104% in the assay with MDA-MB-231 breast; 98.4% with SF-268 CNS; 93.3% in the assay with SF-295 CNS; 101% with SF-539 CNS; 95.1% with UACC-257 melanoma. In addition, in the assay on M14 melanoma, the growth is 112%.
